Source: PubChem
This is a sample that favours compounds with a hit; in the whole collection about 2.9% have one here.
TRPML1 blocker: blocks the human TRPML1 channel. AID 624415. TRPML1-inducible cells, Ca2+ dye fluorescence, FDSS; active compounds read low; inhibition of EC80 agonist-evoked calcium signal. activity change, negative = inhibition, % (concentration not given with the values). Q9GZU1. 0.02% of 390,000 active; in the data active = activity change below about -50%; inconclusive = between about -30% and that limit;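 also: stimulus is agonist 54-4 at its EC80 concentration; % is scaled to controls: 0 for no effect and ±100 for the full control effect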
Target sequence (Q9GZU1 whole entry, looked up): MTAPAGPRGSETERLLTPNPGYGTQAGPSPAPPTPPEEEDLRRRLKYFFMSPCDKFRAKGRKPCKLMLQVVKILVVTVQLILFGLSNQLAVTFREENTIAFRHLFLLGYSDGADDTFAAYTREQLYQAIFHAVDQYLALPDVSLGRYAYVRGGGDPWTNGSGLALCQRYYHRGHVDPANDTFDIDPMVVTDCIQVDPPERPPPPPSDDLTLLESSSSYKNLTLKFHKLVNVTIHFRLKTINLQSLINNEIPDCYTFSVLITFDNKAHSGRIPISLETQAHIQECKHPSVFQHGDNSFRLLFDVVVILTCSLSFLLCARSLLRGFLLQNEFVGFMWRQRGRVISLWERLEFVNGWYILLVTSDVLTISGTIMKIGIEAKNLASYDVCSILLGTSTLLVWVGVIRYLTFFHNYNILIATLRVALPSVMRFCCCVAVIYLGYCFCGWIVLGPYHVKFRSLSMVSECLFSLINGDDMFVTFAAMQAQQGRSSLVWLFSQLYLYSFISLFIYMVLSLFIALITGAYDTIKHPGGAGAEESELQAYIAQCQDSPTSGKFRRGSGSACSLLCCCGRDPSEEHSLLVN
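Tet-induced TRPML1-DL cells loaded with Ca8 no-wash calcium dye were read kinetically on FDSS. Compound addition was followed by EC80 agonist 54-4 (4 uM final); inhibition was read over 110 s.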
DRD3 agonist: activates the human D3 dopamine receptor | D3R DiscoveRx beta-arrestin cells, luminescence, 90 min | max activation, % | 0.58% of 410,000 active; in the data active = max activation above about 30%; also: 0% is about no effect
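Cells at 1500/well, incubated overnight, then treated with pinned compounds (dopamine as control) for 90 min at 37 degrees C. DiscoveRx reagent added for 30 - 60 minutes at room temperature; luminescence read.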
D3 antag: antagonists of human D3 dopamine receptor; D3R cells, DiscoveRx beta-arrestin luminescence, antagonist mode; active compounds read low; P35462; AID 652054; 2.5% of 360,000 active; max response, negative = inhibition, %; in the data active = max response below about -50%; inconclusive = no clear call, values can overlap the other calls; also: % is scaled to controls: 0 for no effect and ±100 for the full control effect
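Cells plated overnight at 1500 cells/well, then exposed to library compounds with dopamine controls for 90 minutes at 37 degrees C. DiscoveRx reagent added for 30–60 minutes at room temperature; luminescence read, quantitative HTS format.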
TRPML1 agonist: activates the human TRPML1 channel; Q9GZU1; TRPML1-expressing cells, Ca2+ dye fluorescence, FDSS; activation, % (concentration not given with the values); 0.12% of 410,000 active; AID 624414; in the data active = activation above about 50%; inconclusive = mostly about 30% to 49%; also: 0% is about no effect
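Agonist activity was taken from a 110 s kinetic Ca2+ dye read on the FDSS after pinning compounds onto TRPML1-DL cells. The cells were seeded at 1,500/well with Tet inducer, incubated about 16 h, then dye-loaded at room temperature.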
* hit, by the source's call; ? = inconclusive; . = no result given.

SMILES	TRPML1 blocker	DRD3 agonist	D3 antag	TRPML1 agonist
Cc1nc(SCC(=O)CC(=O)OC(C)C)c(C#N)c(C)c1C	-1.0	-1.1	18.2	71.2*
Oc1c(Br)cc(Br)cc1C=NCc1ccccc1	-4.5	-27.9	-57.4*	-0.1
CCOC(=O)c1c(NC(=O)CSc2cn(CCNC(=O)c3c(F)cccc3F)c3ccccc23)sc2c1CCC2	-0.3	8.5	.	-0.2
O=c1oc2cc(O)ccc2cc1S(=O)(=O)c1ccccc1	-10.3	34.7*	-6.8	-0.8
O=[N+]([O-])c1ccc(O)c(/C=N/NC(=S)Nc2ccc(Cl)cc2Cl)c1	6.8	-2.1	?	1.2
CCCCCCSc1ccc(-c2nc3cnccn3c2NCCCC)cc1	1.8	63.5*	158.5	0.4
O=C(Nc1ccc(Oc2ccccc2)cc1)C1CCCO1 (configuration not stated)	6.2	-3.9	-79.0*	0.1
CCC(/C=C1\Sc2ccc(OC)cc2N1CC)=C\c1sc2ccc(OC)cc2[n+]1CCCS(=O)(=O)[O-]	-16.4	4.9	-14.1	2.0
CC(=O)Nc1ccc(NC(=O)c2cccc(Oc3ccccc3)c2)cc1	1.3	-15.6	-50.7*	-1.6
CC(=O)Oc1oc(-c2ccccc2)nc1C=Nc1ccc(N(C)C)cc1	-12.1	1.4	-13.8	0.9
Cc1nn(-c2ccccc2)c2nc(-c3ccco3)cc(C(=O)O)c12	-1.3	5.7	-51.7*	-0.9
CC(C)(C)CC(C)(C)N=C1Nc2cc(Cl)c(Cl)cc2N[C@]12C[C@H]1CCCC(=O)N3CC[C@@H](C2)[C@@H]13	.	.	.	-0.3
COc1ccc(N=C2SCC(=O)N2CCc2ccc(OC)c(OC)c2)cc1	12.1	-6.0	21.3	3.7
O=C1CCCN1C(=O)COc1cc(F)ccc1[N+](=O)[O-]	3.9	-11.2	-3.4	3.5
CCN(Cc1ccccc1)C(=O)CN1C(=O)COc2ccc(S(=O)(=O)N3CCOCC3)cc21	-16.6	9.0	.	1.8
Cc1cc(-c2ccc(C(C)C)c(S(=O)(=O)N3CCOc4ccccc43)c2)on1	-28.0	-16.5	?	138.7*
CCCc1c(C(=O)N/N=C/C=C/c2ccccc2)nnn1-c1nonc1N	4.7	-0.1	-18.2	0.4
CCCCCCCCCCCCCCCC[n+]1ccc(C)cc1	.	.	.	5.6
COc1ccc(Nc2oc(-c3ccc(COc4ccccc4C)o3)nc2C#N)cc1	-6.3	10.9	.	1.5
CCCCOc1ccc(C(=O)CCN2CCCCC2)cc1	-10.2	-43.6	-56.0*	4.2
CSc1ccc(CN2CCC(C)(Oc3ccccc3F)C2)cc1 (configuration not stated)	.	-10.6	-57.4*	-1.2
CC1(C)CSC(=NCc2ccccc2)N1C(=O)c1cccc([N+](=O)[O-])c1	-6.4	-0.8	-29.3	94.5*
CN(C(=O)OCc1ccccc1)C(CC(N)=O)C(=O)O (configuration not stated)	-3.7	-12.4	-98.7*	0.4
CC(CN1CCN(C)CC1)OC(=O)c1ccc(Cl)cc1 (configuration not stated)	-3.9	-11.2	-14.5	1.3
CC(C)(C)n1ncc2c(=O)n(Cc3ccc(-c4ccccc4C#N)cc3)cnc21	-7.4	.	.	2.0
SMILES	TRPML1 blocker	DRD3 agonist	D3 antag	TRPML1 agonist
Cc1cccc(NC(=O)Nc2ccc(Oc3c(F)c(F)c(F)c(F)c3F)cc2)c1	-10.7	-2.9	-116.8*	-0.4
CC1(C)CC(=O)c2cc(C(=O)Nc3ccc(Br)cc3)c(=O)n(-c3ccc(Cl)cc3)c2C1	1.3	52.5*	.	0.2
CCOc1ccc(CNC(=O)C2CCN(C(=O)c3sccc3-n3cccc3)CC2)cc1	29.7	5.8	.	0.5
Cc1[nH]n(-c2ccccc2)c(=O)c1C=Nc1cccc2cccnc12	25.7	-20.3	-86.8*	1.0
c1ccc(CCCN2CCN(c3ccccc3)CC2)cc1	-27.5	1.4	-64.4*	-0.7
CCOc1ccccc1N(CC(=O)OC)S(C)(=O)=O	6.7	5.1	-106.5*	-0.5
CCCCOc1ccc(CC(=O)N(C)OC)cc1	.	.	.	-1.1
O=S(=O)(Nc1cccc2cccnc12)c1ccccc1	12.2	-22.6	-70.6*	8.1
COC(=O)c1ccc(NC(=O)C[n+]2ccccc2C)cc1	-5.7	-4.7	-59.4*	0.3
COC(=O)COc1ccc2occ(C(C)=O)c2c1	-14.0	-8.1	-105.4*	-0.4
COc1ccccc1N1CCN(Cc2cc3c(cc2O)OCO3)CC1	-10.6	-26.0	-80.6*	0.4
COc1cccc(-c2cc(CC3(O)CCN(CCCc4ccccc4)CC3)on2)c1	-5.1	-3.2	-95.8*	0.2
CCN(CC)CCNc1oc(-c2ccccc2)nc1S(=O)(=O)c1ccccc1	-6.9	-8.8	-76.3*	-0.7
COc1ccc2c(c1)CC(C(=O)Nc1cc(Cl)ccc1C)CO2 (configuration not stated)	21.4	67.5*	.	2.3
Cc1nn(CC(=O)NCCCN2CCN(Cc3ccccc3)CC2)c(=O)c2cc(-c3ccccc3)nn12	2.0	-16.6	-65.8*	0.0
Cc1ccc2nc(-c3ccc(Cl)c(NC(=O)c4ccc5c(c4)OCCO5)c3)oc2c1	-1.1	-7.8	.	1.4
O=C(c1ccc2c(c1)OCCO2)N1CCN(c2nc(-c3cccs3)nc3ccccc23)CC1	.	.	.	-0.5
CC(=O)Nc1c(O)nc(SCc2ccccc2C#N)[nH]c1=O	7.6	8.5	-51.0*	1.5
C#CCN(C)CC/C=C1\c2ccccc2CSc2ccccc21	23.8	-20.5	-71.4*	3.1
CCN(CC)c1ccc(-c2nc(-c3ccco3)no2)cc1[N+](=O)[O-]	24.2	4.4	.	0.1
COCCNC(=O)C1(C)CCCN(Cc2csc3ccccc23)C1 (configuration not stated)	.	-10.1	?	-0.8
OC(CNC1CCCCC1)CON=C1CCSc2c(Cl)cccc21 (configuration not stated)	27.7	-8.9	-66.3*	0.1
CC(C)N1C(=O)NC2(c3ccccc3)N(C)C(=O)N(C)C12c1ccccc1 (configuration not stated)	-23.3	2.4	2.4	-0.3
Cc1cccnc1C(NC(=O)C1CCN(Cc2ccc3ccccc3n2)CC1)c1ccc(Cl)cc1 (configuration not stated)	.	-12.3	-68.4*	-0.7
OCCC1CN(Cc2ccc3nonc3c2)CCN1Cc1ccsc1 (configuration not stated)	-25.0	-14.5	-52.2*	1.1
SMILES	TRPML1 blocker	DRD3 agonist	D3 antag	TRPML1 agonist
COc1ccc(-n2nnnc2C(c2ccccc2)N2CCN(C/C=C/c3ccccc3)CC2)cc1 (configuration not stated)	.	-12.9	-117.7*	-0.2
CNc1ccc(/C=C2\C=Cc3ccccc32)cc1Cl	.	.	.	0.0
CCOC(=O)N1CCc2c(sc3c2c(=O)n(-c2ccc(F)cc2)c(=O)n3CC(=O)c2ccccc2)C1	31.3	14.2	.	2.5
CCOC(=O)c1ccc(NC(=O)c2nc[nH]c2C(=O)NCCCCCNC(=O)OC(C)(C)C)cc1	-6.7	52.5*	115.7	-0.2
c1cc2c(cc1CN1CCOCC1)OCO2	-11.1	-27.7	0.0	0.9
O=C(Oc1c(Cl)cc(Cl)c2cccnc12)c1ccco1	0.6	-4.0	-123.6*	-0.4
CC(C)(C)OC(=O)C[C@H]1C/C=C\C[C@@H](CC(=O)N(CCO)Cc2ccccc2)C(=O)N2CCC[C@@H]2COC1=O	20.5	-21.1	-11.9	-0.2
CN(C)c1ccc(C=C2c3ccccc3-c3ccccc32)cc1	.	.	.	-0.2
CCN1CCN(C(C(=O)NC2CCCCC2)c2ccc(Cl)cc2)CC1 (configuration not stated)	-6.4	-9.3	-59.8*	0.8
COc1cc(C(=O)Nc2ccc3nc(N4CCN(C)CC4)cc(C)c3c2)cc(OC)c1OC	-15.3	-16.4	-4.2	1.2
